Mdm2-MdmX inh = inhibitors of human Mdm2-MdmX association, primary screen, cell-based, luminescence, split luciferase, SaOS-2, uHTS; Protein Mdm4 (Homo sapiens) + E3 ubiquitin-protein ligase Mdm2 (Homo sapiens), …; SaOS-2 split-luciferase Mdm2/MdmX complementation; inhibition, % at 8 µM; 330,000 compounds, 3% hits;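 active means inhibition of at least 50% at 8 µM in the primary screen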
Target sequence (O15151 whole entry, looked up): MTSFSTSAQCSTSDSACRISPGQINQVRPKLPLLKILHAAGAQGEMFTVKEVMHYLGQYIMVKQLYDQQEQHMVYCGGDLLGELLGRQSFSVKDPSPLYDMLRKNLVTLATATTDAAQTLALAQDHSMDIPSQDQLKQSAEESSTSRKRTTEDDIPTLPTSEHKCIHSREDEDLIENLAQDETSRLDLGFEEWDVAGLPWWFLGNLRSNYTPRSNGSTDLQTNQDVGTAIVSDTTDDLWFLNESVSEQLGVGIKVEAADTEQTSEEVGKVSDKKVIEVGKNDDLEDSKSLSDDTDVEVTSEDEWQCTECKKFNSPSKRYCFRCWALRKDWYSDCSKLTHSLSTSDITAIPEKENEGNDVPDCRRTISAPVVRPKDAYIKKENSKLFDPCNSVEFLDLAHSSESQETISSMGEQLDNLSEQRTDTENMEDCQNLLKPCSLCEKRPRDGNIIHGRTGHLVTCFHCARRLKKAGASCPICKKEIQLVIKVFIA
Target sequence (Q00987 whole entry, looked up): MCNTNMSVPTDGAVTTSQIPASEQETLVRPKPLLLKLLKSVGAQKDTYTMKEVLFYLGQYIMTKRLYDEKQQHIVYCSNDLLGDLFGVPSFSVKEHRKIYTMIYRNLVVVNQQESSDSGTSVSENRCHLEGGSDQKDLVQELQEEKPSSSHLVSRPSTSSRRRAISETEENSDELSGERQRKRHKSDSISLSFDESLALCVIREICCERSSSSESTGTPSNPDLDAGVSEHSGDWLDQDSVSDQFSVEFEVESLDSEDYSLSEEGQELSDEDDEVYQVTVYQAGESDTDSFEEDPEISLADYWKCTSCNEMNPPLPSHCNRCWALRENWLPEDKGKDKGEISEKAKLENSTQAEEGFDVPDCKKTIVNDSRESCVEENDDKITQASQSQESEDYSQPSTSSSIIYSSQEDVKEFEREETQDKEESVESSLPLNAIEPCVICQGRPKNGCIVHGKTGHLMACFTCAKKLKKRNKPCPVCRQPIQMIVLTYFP
NR3A LBD binder = binders of NR3A ligand-binding domain, primary screen, biophysical, differential scanning fluorimetry, uHTS | Glutamate receptor ionotropic, NMDA 3A (GRIN3A) ligand-binding domain | 340,000 compounds, 2.5% hits | NR3A LBD differential scanning fluorimetry, Tm shift; 0% = protein alone, 100% = glycine-bound protein | AID 1259313, 2017 | Tm shift relative to glycine control, % at 25 µM;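 active means melting temperature shift of at least 10% of the positive control shift, at one fixed dose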
CSC inhib = cancer stem cell viability inhibitors, primary screen, luminescence; cancer stem cell-like cells viability; inhibition, % at 7.5 µM; 300,000 compounds, 1.1% hits; AID 2717, 2010; in the data active means inhibition above about 75%; tested in HMLE shEcad cells
MPTP block = mitochondrial permeability transition pore inhibitors, primary screen, biochemical, isolated mouse mitochondria, absorbance. Ca2+ swelling absorbance, 30 min. inhibition, % at 10 µM. 360,000 compounds, 1.4% hits. AID 602449, 2012;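 active means inhibition of 50% or more, scaled per plate between neutral and stimulator controls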;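 further: 0% = DMSO wells given calcium and 100% = 1 mM EGTA wells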
SKKanGAS inh = S. pyogenes SKKanGAS growth inhibitors in kanamycin, primary screen, streptokinase expression inhibitor project, SKKanGAS strain, BacTiter-Glo luminescence | 6 h | inhibition, % at 7.5 µM | 300,000 compounds, 1.3% hits | AID 1662, 2009;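 active means mean replicate score, as percent of positive control median, at least 50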;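 further: strain carries kanamycin resistance gene driven by streptokinase promoter and grows in 40 µg/ml kanamycin; loss of luminescence reflects streptokinase promoter inhibition or plain growth inhibition; 0% = median of DMSO wells and 100% = positive control at its reference dose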
Beta apoptosis = inhibitors of cytokine-induced beta cell apoptosis, primary screen, luminescence; INS-1E cytokine-induced death, ATP luminescence, 48 h; percent of positive-control rescue, neutral wells zero; protection from apoptosis, % (test concentration not listed); 300,000 compounds, 0.8% hits;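 active means Every replicate reaches about 75%, or at least half do and their mean reaches it too, limit read from the data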;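 further: 0% = cytokine-treated negative control wells and 100% = positive control rescue; higher means more ATP so stronger rescue from cytokine killing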
Rh123 counter = fluorescence retest of MPTP screen hits in isolated mitochondria, single concentration. membrane potential, Rhodamine 123 fluorescence. shares compounds with MPTP block. 5,000 compounds, 78% hits. inhibition, % at 10 µM; in the data active means inhibition above about 22%;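 further: 0% = DMSO vehicle and 100% = positive control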
MPTP swell DR = mitochondrial permeability transition pore inhibitors, dose response, biochemical, absorbance, uHTS hits | 780 compounds, 58% hits | IC50, µM | AID 651561, 2012 | isolated mitochondria swelling | shares compounds with MPTP block; in the data active means IC50 below about 20 µM
MPTP cs DR = fluorescent counter-screen in isolated mitochondria, dose response, counter-screen for MPTP inhibitor project, biochemical, fluorescence, uHTS hits; shares compounds with MPTP block; isolated mitochondria counterscreen, fluorescence read-out; IC50, µM; 780 compounds, 49% hits; AID 651564, 2012; in the data active means IC50 below about 80 µM
Numbers without * were called inactive; i = inactive; x = not tested or not shown. The list is not random: actives were taken first. Their share in the collection is about 6.9%.

SMILES	Mdm2-MdmX inh	NR3A LBD binder	CSC inhib	MPTP block	SKKanGAS inh	Beta apoptosis	Rh123 counter	others
Cn1nc(-c2ccc(OCC(=O)N3CCN(Cc4ccccc4)CC3)cc2)c2ccccc2c1=O	48	1	-1	72*	5	35	43*
CN1CCN(Cc2cn(C)c3ccccc23)CC1CCO (configuration not stated)	x	2	-15	0	1	x	x
CCN1C(=O)C(=Cc2ccc(C)s2)C(=O)N(CC)C1=S	-36	3	11	73*	-2	-4	-6
c1cc2c(cc1N1CCCCC1)CNCc1cnnn1-2	x	x	x	-2	x	x	x
COC(=O)C1=C(c2ccc(S(C)(=O)=O)cc2)C[C@@H]2CC[C@H]1N2C(=O)NC1CCCCC1	-9	-3	-10	0	0	-4	x
CCOC(=O)c1cncn1[C@H](C)c1ccccc1	15	x	5	x	-5	-2	x
COC(=O)C1=C(c2ccc(Cl)c(C(F)(F)F)c2)C[C@@H]2CC[C@H]1N2C(=O)N1CCCC1	-5	-1	6	-1	x	3	x
c1ccc2c(CN3CCOCC3)c[nH]c2c1	19	-5	-9	-1	-3	x	x
Oc1cc(Cl)c(Cl)c(Cl)c1Cl	x	-4	x	79*	x	x	99*
O=C1NC(=S)SC1=Cc1ccc(N(CCCl)CCCl)cc1	x	4	x	53*	x	x	67*
CC(C)CCNC(=O)c1cc(C(=O)c2cc(Br)ccc2O)cn(CCC(C)C)c1=O	34	9	10	93*	6	8	7	MPTP swell DR=>100;MPTP cs DR=<2.5*
Cc1cccc(CCNCc2cc3cccc(C)c3[nH]c2=O)c1	14	-1	9	67*	-6	-3	44*
CC12CN3CC(C)(CN(C1)C3c1cccs1)C2O (configuration not stated)	6	0	-6	-2	12	-7	x
CC(C)CCNC(=O)c1cc(C(=O)c2cc(F)ccc2O)cn(CCC(C)C)c1=O	-6	-5	-6	53*	47	-5	-2	MPTP swell DR=i;MPTP cs DR=5.9*
CCN(CC)C1=NC(=[N+](CC)CC)c2ccccc21	37	1	-5	-2	-5	70	x
CCOc1cc(C2NCc3ccccc3-n3cccc32)ccc1O (configuration not stated)	8	-1	1	88*	-2	-5	-8	MPTP swell DR=7.1*;MPTP cs DR=>80
CCc1cc2c(N3CCN(C)CC3)ncnc2s1	-1	2	3	-3	-2	-4	x
Oc1cc(Cl)c(Cl)c(Cl)c1	x	-6	x	95*	x	x	87*
O=C1N(c2ccc(Cl)cc2)C(c2cccnc2)N2CCCN12 (configuration not stated)	-17	-14	5	67*	-12	-4	104*
CC1CCN(c2cc(Br)c([N+](=O)[O-])cc2F)CC1	12	4	-18	3	-5	5	x
COc1cc(CC2(CCc3ccncc3)C(=O)NC(=O)NC2=O)cc(OC)c1OC	23	-3	-13	0	-16	x	x
CCc1ccc(CN2CCN(Cc3ccc(SC)cc3)CC2)cc1	23	0	50	56*	6	0	-7	MPTP swell DR=i;MPTP cs DR=45*
CCOC(=O)C1(CCOc2ccccc2)CCN(Cc2ccc(C)s2)CC1	17	-2	41	65*	8	19	82*
CN1CCN(Cc2nc3ccccc3n2C)CC1	11	-2	-6	1	-4	-2	x
CN1CCC(N(C)c2nc(-c3ccc([N+](=O)[O-])cc3)nc3ccccc23)CC1	x	-3	x	102*	25	x	-16
SMILES	Mdm2-MdmX inh	NR3A LBD binder	CSC inhib	MPTP block	SKKanGAS inh	Beta apoptosis	Rh123 counter	others
COc1ccc(-c2cc(=NCCCCCC(=O)O)c3cc(C)ccc3o2)cc1	x	1	x	-3	1	x	x
CCC(C)NC(=O)c1c(N)n(CC2CCCO2)c2nc3ccccc3nc12 (configuration not stated)	12	-20	-10	-1	2	-4	x
O=C(Nc1ccc(Cl)cc1)OC1CN2CCC1CC2 (configuration not stated)	-23	8	18	78*	-5	-10	93*
Fc1ccc(C(OCCN2CCCC2)c2ccc(F)cc2)cc1	-7	-3	x	-1	1	x	x
O=C1N[C@H](Cc2ccccc2)C(=O)N2[C@@H]3[C@H](C[C@@H]12)c1ccccc1N3OOSc1ccccc1	22	-1	-7	4	-1	x	x
COc1ccc(-c2[nH]ncc2CNC(C)Cc2cccc(C)n2)cc1F (configuration not stated)	0	1	-12	1	-2	2	x
c1ccc2c(CNC3CCCCCC3)c[nH]c2c1	42	-1	3	71*	x	50	-6	MPTP swell DR=8.7*;MPTP cs DR=73*
O=C(Nc1cccc(Cl)c1)OC1CN2CCC1CC2 (configuration not stated)	30	42*	18	92*	6	x	88*
Cc1cc2c(C(C)C)c(O)c(O)c(C=O)c2c(O)c1-c1c(C)cc2c(C(C)C)c(O)c(O)c(C=O)c2c1O	x	x	x	85*	x	x	19
CSc1ccc(CN2CCN(c3ccccc3C)CC2)cc1	16	3	x	0	2	x	x
Nc1c2c(nc3sc4c(c13)CCCCC4)CCCC2	-29	1	10	88*	-3	3	80*
O=C1NC(=O)C(=Cc2ccc(-c3ccccc3[N+](=O)[O-])o2)C(=O)N1	3	-2	20	51*	1	-2	47*
COc1ccc2c(c1)[C@@]13CCC=C[C@H]1[C@@H](C2)NCC3	22	1	-10	55*	x	1	-6	MPTP swell DR=i;MPTP cs DR=>80
CN(C)C1CCc2[nH]c3c(F)cc(F)cc3c2C1 (configuration not stated)	x	x	x	0	x	x	x

From PubChem
